Measurements taken from publication PMC7862700, “An all-to-all approach to the identification of sequence-specific readers for epigenetic DNA modifications on cytosine”.

Legend:
Experiment in all cases: DAPPL (digital affinity profiling via proximity ligation, sequencing); 10 mM Tris-HCl pH 7.5, 50 mM NaCl, 1 mM DTT, 4% glycerol, room temperature, 30 min; GST-TFs on glutathione beads, 16-mer random dsDNA library, 0.1% formaldehyde crosslink after washing; high values mean tight binding
Conditions in all cases: protein: recombinant; tags: N-terminal GST; dsDNA, one strand shown
[1] = target: T1, FLI1 (Homo sapiens, UniProt Q01543 1-452)
T1 sequence: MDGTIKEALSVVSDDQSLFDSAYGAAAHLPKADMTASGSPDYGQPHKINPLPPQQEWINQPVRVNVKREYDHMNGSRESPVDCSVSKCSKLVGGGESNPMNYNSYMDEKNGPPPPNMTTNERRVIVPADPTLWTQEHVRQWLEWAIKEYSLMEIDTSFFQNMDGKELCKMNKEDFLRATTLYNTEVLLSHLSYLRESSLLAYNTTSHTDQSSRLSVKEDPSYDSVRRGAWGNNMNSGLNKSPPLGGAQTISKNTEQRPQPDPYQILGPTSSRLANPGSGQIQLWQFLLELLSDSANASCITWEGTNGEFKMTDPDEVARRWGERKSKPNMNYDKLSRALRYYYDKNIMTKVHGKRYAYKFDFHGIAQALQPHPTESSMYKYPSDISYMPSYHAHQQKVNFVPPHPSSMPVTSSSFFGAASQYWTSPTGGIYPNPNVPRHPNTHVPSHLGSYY
In short: (§1)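 Sequencing on an Illumina NextSeq500 followed washing, crosslinking with 0.1% formaldehyde, proximity ligation (BsaI/T4 ligase, 1 h, 37 °C) and PCR amplification of pools that had been incubated for 30 min at room temperature with 200 nmole of a random double-stranded 16-mer DNA library in Tris/NaCl/DTT/glycerol buffer. Each pool held DNA-barcoded human transcription factors, expressed in yeast as GST fusions and captured on glutathione beads, plus a tag-only sample. Binding signal is a hexamer's read frequency for a factor divided by its frequency in the tag-only sample.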

[2] = target: T2, ELK1 (Homo sapiens, UniProt P19419 1-428)
T2 sequence: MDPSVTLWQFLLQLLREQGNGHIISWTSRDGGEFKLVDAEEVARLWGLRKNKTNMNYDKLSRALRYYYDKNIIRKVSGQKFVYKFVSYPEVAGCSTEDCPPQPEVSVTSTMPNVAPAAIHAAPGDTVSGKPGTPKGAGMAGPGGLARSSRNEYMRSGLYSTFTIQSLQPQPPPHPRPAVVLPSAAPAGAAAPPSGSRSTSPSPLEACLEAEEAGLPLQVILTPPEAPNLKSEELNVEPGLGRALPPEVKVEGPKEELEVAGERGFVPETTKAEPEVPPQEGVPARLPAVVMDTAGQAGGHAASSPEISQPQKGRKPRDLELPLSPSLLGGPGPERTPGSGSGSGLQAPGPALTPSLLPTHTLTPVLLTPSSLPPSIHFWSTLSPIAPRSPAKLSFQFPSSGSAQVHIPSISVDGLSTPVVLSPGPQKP
In short: as §1

[3] = target: ELF1 (Homo sapiens, UniProt P32519 1-619)
ELF1, sequence (P32519 whole entry): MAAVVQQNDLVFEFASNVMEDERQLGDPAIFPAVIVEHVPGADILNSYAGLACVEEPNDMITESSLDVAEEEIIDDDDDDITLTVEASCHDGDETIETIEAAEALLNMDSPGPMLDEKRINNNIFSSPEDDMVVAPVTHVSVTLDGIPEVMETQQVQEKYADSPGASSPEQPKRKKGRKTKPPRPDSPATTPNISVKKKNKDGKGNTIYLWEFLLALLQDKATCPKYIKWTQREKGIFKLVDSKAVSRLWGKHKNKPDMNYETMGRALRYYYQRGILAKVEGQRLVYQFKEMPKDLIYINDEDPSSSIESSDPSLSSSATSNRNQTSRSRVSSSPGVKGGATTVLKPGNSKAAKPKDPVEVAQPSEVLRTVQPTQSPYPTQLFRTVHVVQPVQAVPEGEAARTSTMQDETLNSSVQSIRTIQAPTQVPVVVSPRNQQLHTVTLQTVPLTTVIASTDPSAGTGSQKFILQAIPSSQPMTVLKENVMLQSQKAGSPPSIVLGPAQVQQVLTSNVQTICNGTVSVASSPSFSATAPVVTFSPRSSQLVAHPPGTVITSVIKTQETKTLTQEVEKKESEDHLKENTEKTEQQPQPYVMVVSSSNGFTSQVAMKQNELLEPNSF
In short: as §1

[4] = target: SPIB (Homo sapiens, UniProt Q01892 1-262)
SPIB, sequence (Q01892 whole entry): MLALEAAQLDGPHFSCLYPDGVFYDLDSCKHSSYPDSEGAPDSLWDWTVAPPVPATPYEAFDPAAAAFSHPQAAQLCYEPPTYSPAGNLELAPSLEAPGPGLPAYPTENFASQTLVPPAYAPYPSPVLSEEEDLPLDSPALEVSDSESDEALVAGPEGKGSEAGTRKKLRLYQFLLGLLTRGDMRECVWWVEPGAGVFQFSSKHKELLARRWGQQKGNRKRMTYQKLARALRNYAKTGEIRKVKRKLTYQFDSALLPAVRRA
In short: as §1

[5] = target: T3, FEV (Homo sapiens, UniProt Q99581 1-238)
T3 sequence: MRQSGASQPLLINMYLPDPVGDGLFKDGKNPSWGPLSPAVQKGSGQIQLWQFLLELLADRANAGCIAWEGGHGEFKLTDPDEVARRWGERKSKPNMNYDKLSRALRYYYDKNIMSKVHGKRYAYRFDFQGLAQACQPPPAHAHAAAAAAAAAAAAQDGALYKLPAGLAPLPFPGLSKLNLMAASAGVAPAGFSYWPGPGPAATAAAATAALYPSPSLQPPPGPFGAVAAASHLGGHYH
In short: as §1

[6] = target: ELF4 (Homo sapiens, UniProt Q99607 1-663)
ELF4, sequence (Q99607 whole entry): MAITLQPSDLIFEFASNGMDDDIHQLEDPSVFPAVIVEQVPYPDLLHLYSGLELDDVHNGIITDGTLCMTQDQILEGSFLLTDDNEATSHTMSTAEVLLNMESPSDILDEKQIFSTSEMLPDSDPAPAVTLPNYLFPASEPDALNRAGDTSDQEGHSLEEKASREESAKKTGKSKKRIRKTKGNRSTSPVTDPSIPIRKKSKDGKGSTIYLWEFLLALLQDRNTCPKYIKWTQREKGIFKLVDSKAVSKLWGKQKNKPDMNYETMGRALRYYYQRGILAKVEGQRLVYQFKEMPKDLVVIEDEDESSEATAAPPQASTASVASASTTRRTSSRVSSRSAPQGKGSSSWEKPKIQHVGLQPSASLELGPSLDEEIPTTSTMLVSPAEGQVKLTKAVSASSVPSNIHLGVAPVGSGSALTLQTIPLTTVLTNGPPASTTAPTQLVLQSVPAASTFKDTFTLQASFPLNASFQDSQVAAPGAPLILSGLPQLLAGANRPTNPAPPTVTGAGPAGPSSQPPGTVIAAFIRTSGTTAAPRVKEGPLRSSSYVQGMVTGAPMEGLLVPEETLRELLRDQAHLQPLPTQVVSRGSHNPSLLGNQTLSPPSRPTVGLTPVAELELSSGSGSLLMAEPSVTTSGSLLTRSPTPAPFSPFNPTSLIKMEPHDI
In short: as §1

[7] = target: T4, ETV2 (Homo sapiens, UniProt O00321 1-342)
T4 sequence: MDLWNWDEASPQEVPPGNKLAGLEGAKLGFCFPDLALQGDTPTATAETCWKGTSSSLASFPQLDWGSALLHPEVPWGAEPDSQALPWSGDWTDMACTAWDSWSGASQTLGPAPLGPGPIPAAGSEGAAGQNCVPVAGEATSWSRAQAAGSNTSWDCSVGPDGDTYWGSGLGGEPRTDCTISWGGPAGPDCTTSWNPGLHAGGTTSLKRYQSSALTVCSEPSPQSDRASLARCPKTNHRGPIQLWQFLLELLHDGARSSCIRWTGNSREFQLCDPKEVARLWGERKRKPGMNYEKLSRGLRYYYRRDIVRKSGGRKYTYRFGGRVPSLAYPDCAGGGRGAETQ
In short: as §1

[8] = target: T5, ERF (Homo sapiens, UniProt P50548 1-548)
T5 sequence: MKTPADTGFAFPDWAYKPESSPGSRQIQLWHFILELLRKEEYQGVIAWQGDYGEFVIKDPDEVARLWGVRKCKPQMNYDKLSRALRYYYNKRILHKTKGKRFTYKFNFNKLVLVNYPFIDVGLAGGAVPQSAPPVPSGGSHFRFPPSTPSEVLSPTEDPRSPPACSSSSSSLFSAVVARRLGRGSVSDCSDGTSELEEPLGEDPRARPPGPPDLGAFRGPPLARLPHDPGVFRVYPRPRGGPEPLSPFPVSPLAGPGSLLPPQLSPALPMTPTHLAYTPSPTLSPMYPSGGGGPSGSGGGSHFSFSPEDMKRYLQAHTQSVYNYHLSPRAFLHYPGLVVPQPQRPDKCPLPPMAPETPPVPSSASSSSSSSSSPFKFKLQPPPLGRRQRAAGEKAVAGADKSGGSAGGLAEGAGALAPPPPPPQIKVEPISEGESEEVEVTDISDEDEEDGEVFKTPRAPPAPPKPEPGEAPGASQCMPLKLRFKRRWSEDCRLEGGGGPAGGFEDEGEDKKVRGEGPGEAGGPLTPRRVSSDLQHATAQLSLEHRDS
In short: as §1

[9] = target: T6, ETV7 (Homo sapiens, UniProt Q9Y603 1-341)
T6 sequence: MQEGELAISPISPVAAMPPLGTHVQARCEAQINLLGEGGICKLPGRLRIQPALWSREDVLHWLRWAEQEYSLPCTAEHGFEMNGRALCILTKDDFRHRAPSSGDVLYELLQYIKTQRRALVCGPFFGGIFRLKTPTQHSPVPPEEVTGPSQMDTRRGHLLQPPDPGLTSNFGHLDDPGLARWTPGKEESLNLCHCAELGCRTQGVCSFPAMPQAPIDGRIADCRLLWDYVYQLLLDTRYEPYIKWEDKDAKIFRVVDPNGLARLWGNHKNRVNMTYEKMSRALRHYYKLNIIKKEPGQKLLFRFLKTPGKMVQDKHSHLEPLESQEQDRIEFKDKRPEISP
In short: as §1

CGGCCC
binding signal [1]: 1.05 fold enrichment (6-mer frequency, TF over GST control) | binding signal [2]: 1.03 fold enrichment (6-mer frequency, TF over GST control) | binding signal [3]: 1.01 fold enrichment (6-mer frequency, TF over GST control) | binding signal [4]: 1.07 fold enrichment (6-mer frequency, TF over GST control) | binding signal [5]: 1 fold enrichment (6-mer frequency, TF over GST control) | binding signal [6]: 1.03 fold enrichment (6-mer frequency, TF over GST control) | binding signal [7]: 1.19 fold enrichment (6-mer frequency, TF over GST control) | binding signal [8]: 1.01 fold enrichment (6-mer frequency, TF over GST control) | binding signal [9]: 1.05 fold enrichment (6-mer frequency, TF over GST control)
